# PubChem BioAssay (Tox21)
# Records with an inconclusive call do not appear. Active and inactive are the calls of the source. Calls follow the shape of the full dose curve.
# Assay: qHTS assay for small molecules that induce genotoxicity in human embryonic kidney cells expressing luciferase-tagged ATAD5 - cell viability (AID 651634); also: nearly all actives have a fitted effect of over 25% in size
# Conditions: HEK293T ATAD5-luc cells viability, CellTiter-Fluor, 15.5 h; series mostly up to 83.3 µM; activity, negative = cytotoxicity: at the top concentration
# Source text: National Center for Advancing Translational Sciences [NCATS]
# NIH Chemical Genomics Center [NCGC]
# U.S. Environmental Protection Agency [EPA]
# National Institutes of Environmental Health Sciences [NIEHS]
# National Toxicology Program [NTP]
# U.S. Food and Drug Administration [FDA]
# Enhanced Level of Genome Instability Gene 1 (ELG1; human ATAD5) protein levels increase in response to various types of DNA damage. Using a luciferase reporter-gene tagged with ElG1, a cell-based assay [developed by Kyungjae Myung, NHGRI, NIH] was used to measure the induction of ATAD5 in human embryonic kidney cells (HEK293T). So, increase in luciferase activity can be used to identify the compounds that cause genetic stress. In addition to genotoxicity, these cells were also used to test for cytotoxicity by measuring the protease activity within live cells.
# Tox21 Assay Protocol Summary:
# For cytotoxicity screening, 2,000 cells in 5 uL/well were dispensed into white, solid-bottom 1536-well plates using a Multidrop Combi (Thermo Scientific) dispenser. Following transfer of 23 nL compound or DMSO vehicle by a pin tool, the plates were incubated 15.5 hr at 37C and 5% CO2. 1 ul CellTiter-Fluor reagent (Promega, Madison, WI) was then added to each plate and following 30 min incubation at 37C, fluorescence intensity was quantified on a ViewLux CCD-based plate reader.
# % is scaled to controls: 0 for no effect and ±100 for the full control effect.
Structure (SMILES),"activity, negative = cytotoxicity",Potency
CCOc1ccccc1N,7.48% (inactive),–
CC(=O)Nc1ccc(C)c(Cl)c1,16.5% (inactive),–
C=CC(C)(O)CC/C=C(\C)CCC=C(C)C (stereo not given),–,inactive
CN1CCN(C2=Nc3cc(F)ccc3Cc3ccccc32)CC1,16.8% (inactive),–
CC(C)C1=CC2=CC[C@@H]3[C@](C)(CCC[C@@]3(C)C(=O)O)[C@H]2CC1,–,inactive
Oc1ccccc1C=NCc1ccccc1,26.1% (inactive),–
Cc1c(C(=O)NCCO)[n+](=O)c2ccccc2n1[O-],7.56% (inactive),–
C[C@@H]1CN(c2c(F)c(F)c3c(=O)c(C(=O)O)cn(C4CC4)c3c2F)C[C@H](C)N1,12.3% (inactive),–
CCCCC1CCC(=O)O1 (stereo not given),14.1% (inactive),–
CC(C)(C)c1ccc(OC(=O)c2ccccc2O)cc1,-7.92% (inactive),–
COc1ccc(S(=O)(=O)Nc2nnc(CC(C)C)s2)cc1,–,inactive
ClC(Cl)Cl,–,inactive
CCCCCCCCCC#N,15.7% (inactive),–
CC(C)S,4.16% [at 95.3 µM] (inactive),–
C=CC1CO1 (stereo not given),-7.47% [at 95.3 µM] (inactive),–
CCCCN1C[C@H](O)[C@@H](O)[C@H](O)[C@H]1CO,14.5% (inactive),–
CCOC(=O)CS,-12.3% [at 95.3 µM] (inactive),–
CN(C)C(=O)NC1(c2ccccc2)CCN(CCC[C@]2(c3ccc(Cl)c(Cl)c3)CCCN(C(=O)c3ccccc3)C2)CC1,-4.94% [at 39.1 µM] (inactive),–
C1CSCCS1,10% (inactive),–
CCCCOc1cc(C(=O)NCCN(CC)CC)c2ccccc2n1,16.6% [at 39.1 µM] (inactive),–

Structure (SMILES),"activity, negative = cytotoxicity",Potency
CCCCNCCCC,9.3% (inactive),–
O=C(O)[C@@H]1CSCN1,8.26% (inactive),–
CC(C)c1ccccc1,14.3% [at 95.3 µM] (inactive),–
CCC(=O)Nc1ccc(O)cc1,16.8% (inactive),–
O=C(O)c1cccc(Cl)c1Cl,5.31% (inactive),–
COc1nc(C)nc(NC(=O)NS(=O)(=O)c2ccccc2OCCCl)n1,-4.64% (inactive),–
C=Cc1ccccc1,–,inactive
CCCCNc1cc(C(=O)O)cc(S(N)(=O)=O)c1Oc1ccccc1,27.1% [at 39.1 µM] (inactive),–
CN1CCN(c2c(F)cc3c(=O)c(C(=O)O)cn4c3c2SCC4)CC1,7.76% (inactive),–
CO[C@@]1(NC(=O)CSCC#N)C(=O)N2C(C(=O)O)=C(CSc3nnnn3C)CS[C@@H]21,16.7% (inactive),–
C[C@@H]1CN(c2c(F)c(N)c3c(=O)c(C(=O)O)cn(C4CC4)c3c2F)C[C@H](C)N1,17.4% (inactive),–
CCc1cc(Cl)c(OC)c(C(=O)NC[C@@H]2CCCN2CC)c1O,–,inactive
CC1(O)CSC(C)(O)CS1 (stereo not given),-13% (inactive),–
CC(=O)OC1C2(C)CCC(C2)C1(C)C (stereo not given),11.9% (inactive),–
CCN(CCCc1ccccc1)CCCc1ccccc1,-7.64% [at 39.1 µM] (inactive),–
O=C1N(c2ccccc2)c2ccccc2C1(Cc1ccncc1)Cc1ccncc1,24.2% (inactive),–
CC(C)C(=O)OC/C=C/c1ccccc1,8.81% (inactive),–
OCc1c2ccccc2cc2ccccc12,13.2% [at 95.3 µM] (inactive),–
CC(C)(C)c1cccc(O)c1,7.44% (inactive),–
CCCCCCCOC(=O)CCC,15.8% (inactive),–
